# PubChem BioAssay AID738 (SRMLSC, 2007)
# Hit rate of the full screen: of about 98,000 compounds, about 4,900 (5%) were called active. Cut-off read from the data, not from the text of the source: active = inhibition above about 30%; inactive = the rest. This excerpt belongs to a sample that is enriched for actives.
# Test: growth inhibition of yeast control strain, primary screen, counter-screen for post-Golgi transport modulator project (AID 738)
# Conditions: efflux-deficient yeast background strain, growth absorbance A615, 16 h; at 10 µM; active compounds read high
row,SMILES,inhibition
1,O=C(Nc1ccccc1)OCc1cn(-c2ccc(Cl)cc2)nn1,17.4% (inactive)
2,CC(C)CCn1c(CN(C)Cc2ccccc2)nc2c1c(=O)n(C)c(=O)n2C,9.18% (inactive)
3,COc1cc(C(O)c2nc3ccccc3n2C)cc(OC)c1OC (stereo not given),41.1% (active)
4,Cc1nn2c(c1-c1ccccc1)N=C(c1ccco1)CC2c1ccccc1 (stereo not given),32.2% (active)
5,CCOc1ccc(NC(=O)N(CCC(C)C)C(C)c2ccco2)cc1 (stereo not given),14.1% (inactive)
6,COc1ccc(N2CCN(Cc3ccc(Br)s3)CC2)cc1,1.68% (inactive)
7,COc1ccc(C(=O)c2c(C)oc3cc([N+](=O)[O-])c(O)c([N+](=O)[O-])c23)cc1,15% (inactive)
8,CC(Oc1ccc(F)cc1F)C(=O)/C=C/N(C)C (stereo not given),-1.04% (inactive)
9,O=C1c2cccc3cc(Br)cc(c23)C(=O)N1Nc1ccccc1,12.1% (inactive)
10,CCn1c(C)nc2c1C(=O)c1ccccc1C2=O,4.03% (inactive)
11,O=C(N/N=C/C=C/c1ccccc1)C1CC1(c1ccccc1)c1ccccc1 (stereo not given),64% (active)
12,O=C(O)C1C2C=CC(C2)C1C(=O)N1CCN(CCO)CC1 (stereo not given),7.62% (inactive)
13,O=C(NCCc1ccccc1)/C(=C\c1ccc([N+](=O)[O-])cc1)NC(=O)c1ccccc1,3.12% (inactive)
14,COc1ccccc1NC(=O)[C@H](COCc1ccccc1)NC(=O)OC(C)(C)C,5.88% (inactive)
15,O=C(NCc1ccccn1)c1cc(-c2ccccc2Cl)on1,9.87% (inactive)
16,COc1cc(OC)c(NC(=O)c2ccc(Br)o2)cc1Cl,2.65% (inactive)
17,CSc1ccc(-c2c(C#N)c(N)nc3c2c(C)nn3-c2ccccc2)cc1,2.79% (inactive)
18,COC(=O)c1c(NC(=O)c2cccs2)sc2c1CCCC2,10.9% (inactive)
19,CCOC(=O)C1=C(CN2CCc3ccccc32)NC(=O)NC1c1cccc([N+](=O)[O-])c1 (stereo not given),1.33% (inactive)
20,COCC(=O)Nc1ccc(Br)cc1,36.8% (active)
21,CC(C)C(NS(=O)(=O)c1cccs1)C(=O)Nc1nc(C(C)(C)C)cs1 (stereo not given),16.8% (inactive)
22,COc1ccc2[nH]cc(/C=C(/C#N)S(=O)(=O)c3ccccc3)c2c1,36.8% (active)
23,CS(=O)(=O)N(CC(=O)Nc1ccc(F)cc1F)c1cccc([N+](=O)[O-])c1,-6.14% (inactive)
24,O=C(Nc1cccc2ncccc12)C(Cl)(Cl)Cl,8.77% (inactive)

row,SMILES,inhibition
1,Cc1cc(C)c([N+](=O)[O-])cc1-c1ccc(/C=N/NC(=O)c2nonc2N)o1,8.91% (inactive)
2,CCC(=O)NNc1cc(=O)c2c(=O)n(C)c(=O)n(C)c2[nH]1,0% (inactive)
3,COc1cccc(OCC(O)CN2CCN(CCO)CC2)c1 (stereo not given),-4.45% (inactive)
4,CCC(c1nnnn1C1CCCC1)N1CCN(C(=O)c2ccco2)CC1 (stereo not given),12.4% (inactive)
5,COc1ccc(-c2cc(C(F)(F)F)nc(NCc3cccnc3)n2)cc1,26.7% (inactive)
6,NC(=O)C1CCN(C(=O)c2ccc(C(F)(F)F)cc2)CC1,36.9% (active)
7,Cc1cccc2cc(CN(Cc3ccc4c(c3)OCO4)Cc3nnnn3C3CCCC3)c(=O)[nH]c12,20.4% (inactive)
8,COC(=O)c1sc2ncccc2c1OCc1ccc(Cl)cc1Cl,11.1% (inactive)
9,CC(C)C(=O)OCC(=O)Nc1ccc2c(c1)CCC2,3.52% (inactive)
10,Cc1noc(C)c1S(=O)(=O)N(CC(=O)Nc1ccc2c(c1)OCCO2)c1ccc(C(C)C)cc1,36.1% (active)
11,Cc1ccc(-n2c(C)cc(/C=N/Nc3ccc([N+](=O)[O-])cn3)c2C)c(C)c1,3.3% (inactive)
12,Cc1ccc(S(=O)(=O)N2CCC(C(=O)NCC3CCCO3)CC2)cc1 (stereo not given),11.9% (inactive)
13,CCN(CC)C(=O)CCC(=O)Nc1ccc(C(=O)OC)cc1,1.42% (inactive)
14,CC(C)(C)c1cc2cccnc2n1Cc1cccc(F)c1,-2.87% (inactive)
15,CCOC(=O)CSC1=C(C#N)C(c2sccc2C)CC(=O)N1 (stereo not given),11.5% (inactive)
16,Cc1ccc(-c2n[nH]c(=S)n2/N=C/c2cc3c(cc2[N+](=O)[O-])OCO3)cc1,-11.7% (inactive)
17,O=C(Cc1ccc(S(=O)(=O)N2CCCC2)s1)NC1CCCCCC1,31.8% (active)
18,CCCc1ccc(OCC(=O)NNC(=S)NC(=O)c2ccco2)cc1,33.4% (active)
19,CCOC(=O)c1c(C2CC2)csc1NC(=O)CSCc1c(C)noc1C,23.3% (inactive)
20,O=C1CC(NNc2ccccc2)C(=O)N1c1cccc(Cl)c1 (stereo not given),-2.74% (inactive)
21,O=C(Cc1ccc(-n2c(=O)[nH]c3ccccc3c2=O)cc1)N1CCN(c2cccc(Cl)c2)CC1,37.3% (active)
22,COc1ccc(NC(=O)ON=C2c3ccccc3-c3ccccc32)cc1,3.19% (inactive)
23,O=C(Oc1ccc([N+](=O)[O-])cc1)c1ccc2ccccc2n1,41.8% (active)
24,CC(=O)NS(=O)(=O)c1ccc(NC(=S)NC(=O)C(C)(C)C)cc1,-5.72% (inactive)

row,SMILES,inhibition
1,Cn1cc(S(=O)(=O)N2CCN(c3ccc(F)cc3)CC2)c(=O)n(C)c1=O,3.87% (inactive)
2,Cc1ccc(OC(=O)c2ccccc2C(=O)OCC(F)(F)C(F)F)cc1,5.33% (inactive)
3,CCOC(=O)C1=C(C)NC(C)=C(C(=O)OCC)C1c1ccccn1,-6.97% (inactive)
4,O=C(CNC(=O)Cc1ccccc1)NCC(=O)OCC(=O)c1ccccc1Cl,13.6% (inactive)
5,NC(=O)COc1ccc(/C=N/NC(=O)C2CCCN2S(=O)(=O)c2ccc(Cl)cc2)cc1 (stereo not given),18.9% (inactive)
6,N#Cc1ccsc1NC(=O)CN1CCCCC1,3.25% (inactive)
7,C=CCOC(=O)C1=C(C)NC(SCC(=O)OCC)=C(C#N)C1c1ccc(C)cc1 (stereo not given),18.4% (inactive)
8,CCCCC(=O)Nc1ccc2c(c1)OCCO2,-0.45% (inactive)
9,CCN(CC)c1ccc(NC(=O)c2ccc(Cl)nc2)cc1,17.1% (inactive)
10,O=C(c1ccccc1)c1cc(-c2ccccn2)c(N2CCOCC2)s1,18% (inactive)
11,CCOC(=O)c1sc(C)c2c1NC(C)(c1cccc3ccccc13)NC2=O (stereo not given),30.4% (active)
12,COc1ccc(NC(C)=O)cc1NC(=O)CN1CCN(C2c3ccccc3-c3ccccc32)CC1,89.2% (active)
13,O=C(O)CCC(=O)NCc1ccc(C(=O)O)cc1,12.1% (inactive)
14,Cc1nn(CC(=O)Nc2nc3ccccc3s2)c(C)c1[N+](=O)[O-],-2.54% (inactive)
15,COc1ccc2c3c(c(=O)oc2c1OCC(=O)C(C)(C)C)CCCC3,7.23% (inactive)
16,CCc1ccccc1N(CC(=O)N1CCN(c2ccccc2F)CC1)S(C)(=O)=O,3.45% (inactive)
17,CCNC(=S)NNC(=O)Cc1ccccc1,8.07% (inactive)
18,COc1ccc(Cc2nnc(SCC(=O)c3cccc([N+](=O)[O-])c3)n2C)cc1,3.08% (inactive)
19,O=C(Oc1ccccc1)Oc1ccc2c(c1)oc(=O)c1ccccc12,41% (active)
20,O=C(NCCc1ccccn1)c1ccc(COc2ccccc2)o1,-1.77% (inactive)
21,COc1ccccc1N1CC(C(=O)Nc2ccc(S(=O)(=O)N3CCOCC3)cc2)CC1=O (stereo not given),5.2% (inactive)
22,COc1ccc(CCNC(=O)COC(=O)c2ccc[nH]c2=O)cc1,8.99% (inactive)
23,O=C(/C=C/c1ccccc1)c1ccoc1,17.6% (inactive)
24,Cc1ccc(-c2nc3c(cnn3-c3ccccc3)c(=O)o2)cc1,15.6% (inactive)

row,SMILES,inhibition
1,CC(Oc1ccc(-c2ccccc2)c(F)c1)c1ccn(S(=O)(=O)c2cccc3ccccc23)n1 (stereo not given),7.08% (inactive)
2,Cc1ccccc1OCC(=O)NCC(=O)OCC(=O)c1ccc2ccccc2c1,6.76% (inactive)
3,Cc1ccc2nc(SCc3nnc(-c4ccccc4[N+](=O)[O-])o3)c(C#N)cc2c1,23.2% (inactive)
4,CCC(c1nnnn1Cc1ccco1)N(CCc1ccccc1)Cc1cc2cccc(C)c2[nH]c1=O (stereo not given),52.5% (active)
5,Cc1ccc(SCc2cc(=O)[nH]c(N3CCCCC3)n2)cc1,7.96% (inactive)
6,Nc1ccc(Oc2ccc(Cl)cc2)cc1,10% (inactive)
7,CC(=O)Nc1cc2ccc(OC(C)=O)cc2oc1=O,-1.59% (inactive)
8,Cc1cccc(C(=O)Nc2ccccc2-c2nnn(CC(=O)Nc3ccc4c(c3)OCCO4)n2)c1,6.95% (inactive)
9,CN(C)c1ccc(NC(=S)N(CCc2ccccc2)C2CC(=O)N(c3c(Cl)cccc3Cl)C2=O)cc1 (stereo not given),5.66% (inactive)
10,CCOc1[nH]n(-c2ccc(Cl)cc2)c(=O)c1C=Nc1ccc(O)cc1,1.52% (inactive)
11,Cc1ccc(/C=N/NC(=O)C(NC(=O)c2ccccc2)c2n[nH]c(=O)c3ccccc23)cc1 (stereo not given),13.9% (inactive)
12,COc1ccccc1N(C)S(=O)(=O)c1ccc(C(=O)N2CCC(C(N)=O)CC2)cc1,1.96% (inactive)
13,CC(C)=CC(=O)Nc1nnc(-c2ccc(F)cc2)s1,-0.29% (inactive)
14,Cc1ccc(NS(=O)(=O)c2c(C)[nH]c(=O)[nH]c2=O)cc1C,11.7% (inactive)
15,CC(C)NC(=O)c1ccccc1S(=O)c1ccccc1C#N (stereo not given),-5.45% (inactive)
16,N/C(=N\OC(=O)CCc1ccccc1)c1ccc(Cl)cc1,16.6% (inactive)
17,COc1ccc(OC)c(Nc2nc(-c3ccc(O)c(O)c3)cs2)c1,34.6% (active)
18,CCOC(=O)C(C(=O)OCC)C(C#N)c1ccccc1 (stereo not given),30.5% (active)
19,O=C1OC(c2ccc(Cl)cc2)=N/C1=C\c1cccnc1,-10.4% (inactive)
20,CCOC(=O)c1c(NC(=S)NC(=O)c2ccco2)sc2c1CCCC2,3.33% (inactive)
21,CCOC(=O)N1CCN(C(=O)CN(c2ccc(C)c(C)c2)S(=O)(=O)c2ccccc2)CC1,-2.62% (inactive)
22,COc1ccc(-c2c(C(C)=O)c(C)nc3sc4c(=O)n(-c5ccc(C)cc5)nnc4c23)cc1,16.1% (inactive)
23,O=C(NC1=NCCS1)[C@H](Cc1ccccc1)N1C(=O)c2ccccc2C1=O,-1.98% (inactive)
